Assay results: PubChem BioAssay (EPA / NIEHS)
Activity calls are given as the source filed them. The calls were made as follows: active = hit-call score of the fitted dose curve at least 0.9, where 1 is the maximum; inactive = score below 0.9.

Test: ATG_Sox_CIS: Attagene CIS-FACTORIAL HepG2 Assay for human SRY-box transcription factor (SOX) (AID 2282960)
Conditions: HepG2 Attagene cis-factorial SOX reporter, mRNA; actives raise or lower the signal
Experimental: ATG_CIS is a cell-based, multiplexed-readout assay that uses HepG2, a human liver cell line, with measurements taken at 24 hours after chemical dosing in a 24-well plate.ATG_Sox_CIS is one of 52 assay component(s) measured or calculated from the ATG_CIS assay. It is designed to make measurements of mRNA induction, a form of inducible reporter, as detected with fluorescence intensity signals by Reverse transcription polymerase chain reaction (RT-PCR) and Capillary electrophoresis technology.Data from the assay component ATG_Sox_CIS was analyzed into 1 assay endpoint. This assay endpoint, ATG_Sox_CIS, was analyzed with bidirectional fitting relative to DMSO as the negative control and baseline of activity. Using a type of inducible reporter, measures of mRNA for gain or loss-of-signal activity can be used to understand the reporter gene at the transcription factor-level as they relate to the gene SOX1. Furthermore, this assay endpoint can be referred to as a primary readout, because this assay has produced multiple assay endpoints where this one serves a reporter gene function. To generalize the intended target to other relatable targets, this assay endpoint is annotated to the dna binding intended target family, where the subfamily is HMG box protein.
Human liver HepG2 cells are transiently transfected with multiple reporter transcription units (MRTUs) in 6-well plates using FuGene 6 reagent (Roche; 3 ml FuGene/1 mg DNA). The MRTU constructs are regulated by a cis-regulating element (promoter). […] A major difference between the CIS and TRANS system is that in CIS activities of endogenous TFs are measured, whereas the TRANS assay evaluates changes in activities of exogenous, chimeric NR-Gal4 proteins. […] At the end of 24 hour incubation, total RNA was isolated using TriZol reagent (Invitrogen). The isolated RNA is then reverse-transcribed using oligo(dT) primer and Mo-MLV reverse transcriptase (Invitrogen) with DNAse I (Ambion) treatment for 30 min. The one-tenth of the produced cDNA was amplified by PCR using Taq DNA polymerase (Invitrogen) and two reporter sequence-specific primers. The PCR products were fluorescently labeled by primer extension with 6-arboxyfluorescein (6-FAM) 5'-labeled reporter sequence-specific primer (2 min at 95 C, 20 s at 68 C and 10 min at 72 C) and these products were digested with 5U of HpaI (New England Biolabs) for 2h at 37 C. The fragments were purified using Qiaquick PCR columns (Qiagen), analyzed on an ABI 3130xL genetic analyzer (Applied Biosystems) with peak positions identified by using a set of X-rhodamine (ROX)-labeled MapMarker1000 molecular weight standards (BioVentures). The raw capillary electrophoresis data was processed using Attagraph software (Attagene).

outcome, inactive:
NC(=O)Nc1ccc(Cl)cc1
CC(=O)[C@H]1CC[C@H]2[C@@H]3CC=C4C[C@@H](O)CC[C@]4(C)[C@H]3CC[C@]12C
C=C(C)C(=O)OCc1ccccc1
CCCC/C=C\CCCCCCCCCC=O
CNCCCC12CCC(c3ccccc31)c1ccccc12
COc1nc(C)nc(N)n1
O=C=NC1CCC(CC2CCC(N=C=O)CC2)CC1 (stereo not given)
C=CCOc1nc(OCC=C)nc(OCC=C)n1
CCC(=O)/C=C/C1C(C)=CCCC1(C)C (stereo not given)
CCCCO
Nc1nc2ccc([N+](=O)[O-])cc2s1
NC(=O)NC1NC(=O)NC1=O (stereo not given)
CC(=O)OCCOC(C)=O
CCCCCCCCCCCCCC(=O)O
O=[N+]([O-])c1ccc(C=Cc2ccc([N+](=O)[O-])cc2S(=O)(=O)O)c(S(=O)(=O)O)c1
CC(C)c1cccc(O)c1
CCC(=O)OCCC(C)CCC=C(C)C (stereo not given)
OC[C@H]1O[C@H](O[C@]2(CCl)O[C@H](CCl)[C@@H](O)[C@@H]2O)[C@H](O)[C@@H](O)[C@H]1Cl
Cc1ccc(Nc2ccc(O)c3c2C(=O)c2ccccc2C3=O)cc1
O=C(O)c1cccc([N+](=O)[O-])c1
O=P(c1ccccc1)(c1ccccc1)c1ccccc1
Nc1cccc(S(=O)(=O)c2cccc(N)c2)c1
C=C(C)C(=O)O[C@H]1C[C@@H]2CC[C@@]1(C)C2(C)C
CCCCC[Si](OCC)(OCC)OCC
CC(C)Oc1ccccc1O
CC(C)(COC(=O)c1ccccc1)COC(=O)c1ccccc1
Nc1ccc(F)c([N+](=O)[O-])c1
CCCCNC(=O)NS(=O)(=O)c1ccc(C)cc1
C=C(C)C1CCC(C)CC1O (stereo not given)
Cc1ccc2n[nH]nc2c1
CCCc1c(OCCCOc2ccc(OCC(=O)O)cc2)ccc(C(C)=O)c1O
COC(=O)C1=C(C)NC(C)=C(C(=O)OCCN(C)Cc2ccccc2)C1c1cccc([N+](=O)[O-])c1 (stereo not given)
O=C(O)CCSCCC(=O)O
Cc1ccc(C(=O)c2cc(O)c(O)c([N+](=O)[O-])c2)cc1
Nc1cc([N+](=O)[O-])ccc1Cl
Cc1ccc(C(C)C)cc1O
CC(=O)c1c(C)cc(C(C)(C)C)cc1C
CC1(C)CCC(C)(C)c2cc(C(=O)Nc3ccc(C(=O)O)cc3)ccc21
O=S(=O)(O)NC1CCCCC1

AC50, active:
CC1CCC(C(C)CS)CC1S (stereo not given) 52.9 µM
